Test results: PubChem BioAssay (EPA / NIEHS)
Inconclusive results are not listed. Calls of active or inactive are those of the source. How the source made its calls: active means hit-call score of the fitted dose curve at least 0.9, where 1 is the maximum; inconclusive means response in the unintended direction; inactive means score below 0.9.

What follows are compounds tested on Glyceraldehyde-3-phosphate dehydrogenase (Homo sapiens) (UniProt P04406) (assay: CLD_GAPDH_6hr: CellzDirect (CLD) Gene Expression Assay for Baseline Control (Glyceraldehyde 3-phosphate dehydrogenase) at 6 hours (AID 2283681)).
Chain of Glyceraldehyde-3-phosphate dehydrogenase (Homo sapiens) (P04406 whole entry, looked up): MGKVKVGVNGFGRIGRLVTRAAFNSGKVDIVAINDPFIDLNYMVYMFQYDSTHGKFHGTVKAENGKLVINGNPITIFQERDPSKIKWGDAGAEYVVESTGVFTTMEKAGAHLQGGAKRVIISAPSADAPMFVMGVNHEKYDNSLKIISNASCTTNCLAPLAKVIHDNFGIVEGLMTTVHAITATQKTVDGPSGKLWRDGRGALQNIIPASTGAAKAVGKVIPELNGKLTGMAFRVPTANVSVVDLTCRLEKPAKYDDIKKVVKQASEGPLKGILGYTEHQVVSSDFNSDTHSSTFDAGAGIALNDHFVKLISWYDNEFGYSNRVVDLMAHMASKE
Procedure: CLD_6hr is a cell-based, multiplexed-readout assay that uses hepatocyte, a human liver primary cell, with measurements taken at 6 hours after chemical dosing in a 96-well plate.CLD_GAPDH_6hr is one of 16 assay component(s) measured or calculated from the CLD_6hr assay. It is designed to make measurements of mRNA induction, a form of inducible reporter, as detected with chemiluminescence signals by Quantitative Nuclease Protection Assay (qNPA) technology.Data from the assay component CLD_GAPDH_6hr was analyzed at the endpoint, CLD_GAPDH_6hr, in the positive analysis fitting direction relative to DMSO as the negative control and baseline of activity. Using a type of inducible reporter, gain-of-signal activity can be used to understand changes in the reporter gene as they relate to the gene GAPDH. Furthermore, this assay endpoint can be referred to as a secondary readout, because this assay has produced multiple assay endpoints where this one serves a background control function. To generalize the intended target to other relatable targets, this assay endpoint is annotated to the background measurement intended target family, where subfamily is baseline control.
Human hepatocyte cultures were treated daily for two consecutive days with fresh dosing solutions containing appropriate concentrations of the 320 ToxCast chemicals (chemical identities were blinded to CellzDirect and other ToxCast collaborators), vehicle control (0.2% DMSO), and positive control inducers as summarized in Table 1. Due to the large number of treatment groups and chemicals examined, the ToxCast chemicals were divided into two groups (spanning two independent cultures of hepatocytes from separate donor preparations (Hu778: ToxCast plates 1 and 2; Hu776: ToxCast plates 3 and 4). Each preparation of human hepatocyte cultures was treated with respective vehicle control, medium only control, set of six positive controls/reference chemicals for the five hepatic receptor pathways, and a subset of eight of the ToxCast chemicals (indoxacarb, pyrithiobac-sodium, norflurazon, cyhalofop-butyl, methomyl, thiram, acetochlor, and propiconazole). These replicate data, coupled with internal replicates designed within the blinded ToxCast chemical library, provided additional data to evaluate interindividual differences between hepatocyte preparations and their potential impact on chemical profiles.Cell morphology and integrity were evaluated using phase-contrast microscopy as an indicator of hepatocyte cell health (Tyson & Green, 1987). Cultures for each treatment group (i.e., media, vehicle [0.2% DMSO], positive control inducers [multiple concentrations], and the ToxCast chemicals [multiple concentrations]) were observed and cell morphology was assessed relative to vehicle control cultures at each harvest time point (0, 6, 24, or 48 h). […] Images were evaluated at the conclusion of the study to assess changes in cell integrity and account for the effects of chemical exposure on uncharacteristic changes in concentration-dependent gene expression profiles. The results from these determinations of apparent cytotoxicity were annotated (yes/no) alongside the corresponding qNPA data for reference.At the conclusion of each treatment period, hepatocyte cultures (96-well) were washed with 1 volume of HBSS, lysed by addition of 25 ul ArrayPlate lysis buffer (HTG, Tucson, AZ), and 70 ul/well of Denaturation Oil, denatured by incubation at 95C for 10 min, and frozen at approximately -70C until analysis by nuclease protection assay (qNPA) (Roberts et al., 2007). For qNPA analysis, cell lysates were thawed at 50C for approximately 30 min, qNPA probes were added, and samples were incubated at 95C for 10 min to begin the detection process by denaturing the target RNA, dissociating the duplexes and secondary structure hybridization. At the conclusion of the hybridization period, S1 nuclease reagent was added to each sample to digest all nonprotected nucleotides at 50C for 60-90 min. […]
In the case of `Cc1c(F)c(F)c(COC(=O)C2C(/C=C(\Cl)C(F)(F)F)C2(C)C)c(F)c1F` (centres undefined), the outcome is reported as “inactive”.
For `CCNc1nc(Cl)nc(NCC)n1`, the outcome was “inactive”.
In the case of `CNC(=S)S`, the outcome is reported as “inactive”.
With `C=CCC1=C(C)[C@@H](OC(=O)[C@@H]2[C@@H](C=C(C)C)C2(C)C)CC1=O` the outcome was “inactive”.
With `CC(Oc1ccc(Cl)cc1Cl)C(=O)O` (centres undefined) the outcome was “inactive”.
For `CC1COC(Cn2cncn2)(c2ccc(Oc3ccc(Cl)cc3)cc2Cl)O1` (centres undefined), the outcome was “inactive”.
`CC(C)C1(C)N=C(c2nc3ccccc3cc2C(=O)O)NC1=O` (centres undefined) was tested, and the outcome was “inactive”.
For `CCNc1nc(Cl)nc(NC(C)C)n1`, the outcome was “inactive”.
For `CCCCNC(=O)n1c(NC(=O)OC)nc2ccccc21`, the outcome was “inactive”.
For `N#Cc1nn(-c2c(Cl)cc(C(F)(F)F)cc2Cl)c(N)c1S(=O)C(F)(F)F` (centres undefined), the outcome was “inactive”.
For `CS/C(C)=N/OC(=O)N(C)SN(C)C(=O)O/N=C(\C)SC`, the outcome was “inactive”.
`O=C(O)COc1nc(Cl)c(Cl)cc1Cl` was tested, and the outcome was “inactive”.
With `COC(=O)C(C)Oc1ccc(Oc2ccc(Cl)cc2Cl)cc1` (centres undefined) the outcome was “inactive”.
With `CCOc1cc(Oc2ccc(C(F)(F)F)cc2Cl)ccc1[N+](=O)[O-]` the outcome was “inactive”.
With `COc1nc(C)nc(NC(=O)NS(=O)(=O)c2ccccc2Cl)n1` the outcome was “inactive”.
In the case of `CCON=C(CC)C1=C(O)CC(c2c(C)cc(C)cc2C)CC1=O` (centres undefined), the outcome is reported as “inactive”.
In the case of `N#Cc1cc(Br)c(O)c(Br)c1`, the outcome is reported as “inactive”.
With `CCOC(=O)CC(SP(=S)(OC)OC)C(=O)OCC` (centres undefined) the outcome was “inactive”.
In the case of `CNC(=O)ON=CC(C)(C)SC`, the outcome is reported as “inactive”.
For `CCCCOC(=O)c1ccccc1C(=O)OCCCC`, the outcome was “inactive”.
In the case of `COP(=S)(OC)Oc1nc(Cl)c(Cl)cc1Cl`, the outcome is reported as “inactive”.
With `COc1nc(NC(C)C)nc(NC(C)C)n1` the outcome was “inactive”.
In the case of `CCOC(=O)C(Cl)Cc1cc(-n2nc(C)n(C(F)F)c2=O)c(F)cc1Cl` (centres undefined), the outcome is reported as “inactive”.
`CC(C)Oc1cc(-n2nc(C(C)(C)C)oc2=O)c(Cl)cc1Cl` was tested, and the outcome was “inactive”.
For `CO/C=C(/C(=O)OC)c1ccccc1Oc1cc(Oc2ccccc2C#N)ncn1`, the outcome was “inactive”.
For `OC(c1ccc(Cl)cc1)(c1cncnc1)c1ccccc1Cl` (centres undefined), the outcome was “inactive”.
For `Oc1ccccc1-c1ccccc1`, the outcome was “inactive”.
For `O=C(O)c1nc(Cl)ccc1Cl`, the outcome was “inactive”.
For `COc1nc(C)nc(NC(=O)NS(=O)(=O)c2ccccc2CCC(F)(F)F)n1`, the outcome was “inactive”.
With `O=C(Nc1ccccc1)Nc1ccnc(Cl)c1` the outcome was “inactive”.
In the case of `COC(=O)C=C(C)OP(=O)(OC)OC`, the outcome is reported as “inactive”.
With `Cc1cc(Cl)ccc1OCC(=O)O` the outcome was “inactive”.
With `Cc1ccc(-c2c(Cl)nc(C#N)n2S(=O)(=O)N(C)C)cc1` the outcome was “inactive”.
For `CN(C)C(=S)SSC(=S)N(C)C`, the outcome was “inactive”.
With `C=CC1(C)OC(=O)N(c2cc(Cl)cc(Cl)c2)C1=O` (centres undefined) the outcome was “inactive”.
In the case of `CCCCC(CC)COC(=O)c1ccccc1C(=O)OCC(CC)CCCC` (centres undefined), the outcome is reported as “inactive”.
In the case of `COC(=O)N(OC)c1ccccc1COc1ccn(-c2ccc(Cl)cc2)n1`, the outcome is reported as “inactive”.
With `CCCCNC(=O)OCC#CI` the outcome was “inactive”.
For `CC(C)(C)c1ccc(CSc2cnn(C(C)(C)C)c(=O)c2Cl)cc1`, the outcome was “inactive”.
